Shown are actives, neighbours in structure and some others; about 0.96% of the full set was active somewhere.
beta cell repl = inducers of MIN6 beta-cell proliferation, primary screen, ATP luminescence, uHTS. MIN6 cells proliferation, ATPlite luminescence, 48 h; cells starved in 0.2% serum; 100% = growth in 10% serum. proliferation, % at 10 µM. hit rate 0.29% among 330,000. AID 2380, 2010;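 active means compounds whose signal lies at least 3.5 SD above the mean of all wells on their plate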;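 further: 0% = DMSO-treated cells in low-serum medium and 100% = 10% serum control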
V-ATPase pH = regulators of yeast V-ATPase proton pumping, primary screen, pHLuorin cytosolic pH fluorescence; S. cerevisiae; response, % at 10 µM; hit rate 0.37% among 350,000; in the data active means response mostly above about 7.3%, no sharp cut-off; inactive means mostly below about 5.4%; further: actives read high
Rtt109 HAT inh = inhibitors of C. albicans Rtt109/Vps75 HAT, primary screen, biochemical, ThioGlo CoA-SH fluorescence, plate reader; purified Rtt109/Vps75, 4 h; inhibition, % at 34.9 µM; hit rate 0.16% among 330,000; AID 540336, 2011; Histone acetyltransferase RTT109 (Candida albicans (strain SC5314 / ATCC MYA-2876)), …;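 active means inhibition of at least 50% in every replicate; inconclusive means best replicate reaches 50% inhibition but some replicates fall short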
HDAC3 inh = HDAC3 deacetylase inhibitors, primary screen, biochemical, fluorescence, cell-free homogeneous; Histone deacetylase 3 (Homo sapiens), O15379; recombinant HDAC3, fluorogenic peptide/trypsin coupled; inhibition, % at 8.3 µM; hit rate 0.15% among 320,000; in the data active means inhibition above about 26%, passing the limit was not always enough; inconclusive means no clear call, values can overlap the other calls
Target sequence (O15379 whole entry, looked up): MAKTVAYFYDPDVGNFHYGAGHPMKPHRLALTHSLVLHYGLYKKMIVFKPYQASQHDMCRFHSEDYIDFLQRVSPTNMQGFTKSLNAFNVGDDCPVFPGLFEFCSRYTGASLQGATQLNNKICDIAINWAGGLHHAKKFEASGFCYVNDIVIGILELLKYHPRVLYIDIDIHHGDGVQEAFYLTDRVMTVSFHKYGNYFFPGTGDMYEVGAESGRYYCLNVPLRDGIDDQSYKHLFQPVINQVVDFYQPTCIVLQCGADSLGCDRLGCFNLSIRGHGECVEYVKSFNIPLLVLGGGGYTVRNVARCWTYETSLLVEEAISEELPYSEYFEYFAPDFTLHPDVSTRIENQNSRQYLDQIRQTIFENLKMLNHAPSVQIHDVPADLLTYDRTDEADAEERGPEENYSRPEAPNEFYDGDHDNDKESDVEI
DAGLB inhibitor = DAGLB lipase inhibitors, primary screen, biochemical, fluorescence, HTS. inhibition, % at 5.17 µM. AID 504411, 2011. hit rate 0.059% among 340,000. HEK293T DAGLB membrane lysate, EnzChek fluorogenic substrate. Diacylglycerol lipase-beta (Homo sapiens), Q8NCG7; in the data active means inhibition above about 34%;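 further: 0% = enzyme with vehicle and 100% = wells lacking enzyme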
Active calls of the source: *.

Results for COC(=O)CNC(=O)COC(=O)/C=C/c1cccs1 ?
beta cell repl: -2; V-ATPase pH: -4; Rtt109 HAT inh: -7; HDAC3 inh: 13; DAGLB inhibitor: -4

What do the screens show for `C[C@@H]1CN(C(=O)c2nc3ccc(Cl)cn3c2CN2CCc3sccc3C2)C[C@H](C)O1`?
beta cell repl: 3; V-ATPase pH: 13*; Rtt109 HAT inh: 6; HDAC3 inh: -3; DAGLB inhibitor: 3

Results for CCOc1ccc(N(CC(=O)NCCC2=CCCCC2)S(=O)(=O)c2ccccc2)cc1 ?
beta cell repl: -4; V-ATPase pH: -1; Rtt109 HAT inh: -2; HDAC3 inh: 0; DAGLB inhibitor: -7

What do the screens show for `CC(C)Oc1ccccc1/C=N/Nc1ccccc1[N+](=O)[O-]`?
beta cell repl: -7; V-ATPase pH: -1; Rtt109 HAT inh: -5; HDAC3 inh: -2; DAGLB inhibitor: 26

Results for O=C(Oc1cc(=O)n2ccccc2n1)c1ccccc1 ?
V-ATPase pH: 7; Rtt109 HAT inh: -5; HDAC3 inh: 38*; DAGLB inhibitor: 0

What do the screens show for `CN(C)/C=N/c1sccc1C(N)=O`?
beta cell repl: -2; V-ATPase pH: 16*; Rtt109 HAT inh: -15; HDAC3 inh: 2; DAGLB inhibitor: -2

What do the screens show for `CN(CC(=O)NC1CCN(Cc2ccccc2)CC1)S(=O)(=O)c1ccc2c(c1)c(=O)n(C)c(=O)n2C`?
beta cell repl: -3; V-ATPase pH: -3; Rtt109 HAT inh: 0; HDAC3 inh: -4; DAGLB inhibitor: -1

How did CC(=O)Nc1ccccc1NC(=O)c1ccccc1 do in these assays?
beta cell repl: -3; V-ATPase pH: -1; Rtt109 HAT inh: 0; HDAC3 inh: 0; DAGLB inhibitor: 1

What do the screens show for `CCn1c(Oc2ccccc2C)nc2c1c(=O)n(C)c(=O)n2C`?
beta cell repl: 2; V-ATPase pH: 1; Rtt109 HAT inh: 4; HDAC3 inh: 3; DAGLB inhibitor: 1

How did O=c1c2ccccc2sn1-c1cc(S(=O)(=O)N2CCOCC2)ccc1N1CCOCC1 do in these assays?
beta cell repl: -5; V-ATPase pH: 0; Rtt109 HAT inh: 122*; HDAC3 inh: 18; DAGLB inhibitor: 1

Results for O=c1c2ccccc2sn1-c1cc(S(=O)(=O)N2CCOCC2)ccc1N1CCCC1 ?
beta cell repl: -7; V-ATPase pH: 4; Rtt109 HAT inh: 7; HDAC3 inh: 27*; DAGLB inhibitor: 4

Results for Cc1ccc(NC(=O)CN2C(=S)NC(C)(C)CC2C)cc1Cl (stereo not given) ?
beta cell repl: -1; V-ATPase pH: -4; Rtt109 HAT inh: 3; HDAC3 inh: -2; DAGLB inhibitor: 0

Results for COc1ccc(-c2ccc(CCC(=O)O)o2)cc1 ?
beta cell repl: -2; V-ATPase pH: 5; Rtt109 HAT inh: 58*; HDAC3 inh: 4; DAGLB inhibitor: 2

What do the screens show for `COc1ccc(NC(=O)CSCC(=O)N(C)Cc2ccc3c(c2)OCCO3)cc1`?
beta cell repl: -1; V-ATPase pH: -5; Rtt109 HAT inh: 1; HDAC3 inh: 10; DAGLB inhibitor: -1

How did N#Cc1c(Nc2ccccc2C(F)(F)F)s[nH]c1=O do in these assays?
beta cell repl: -5; V-ATPase pH: 1; HDAC3 inh: 2

Results for CCc1nnc(N/N=C/c2ccc(N3CCC(C)CC3)c([N+](=O)[O-])c2)n1N ?
beta cell repl: -4; V-ATPase pH: 16*; Rtt109 HAT inh: -13; HDAC3 inh: 13; DAGLB inhibitor: 14

Results for COc1ccc2oc(C(=O)OCC(=O)NC(=O)NC(C)C)c(C)c2c1 ?
beta cell repl: -2; V-ATPase pH: -2; Rtt109 HAT inh: -2; HDAC3 inh: -4; DAGLB inhibitor: 0

What do the screens show for `COc1cccc(C(=O)NCc2nnc(SCC(=O)Nc3nccs3)n2-c2cccc(C)c2)c1`?
beta cell repl: -4; V-ATPase pH: 5; Rtt109 HAT inh: 61*; HDAC3 inh: -1; DAGLB inhibitor: 1

How did Cc1ccc2nc(N(CCCN(C)C)C(=O)c3sc4ccccc4c3Cl)sc2c1 do in these assays?
beta cell repl: 0; V-ATPase pH: 3; Rtt109 HAT inh: 55*; HDAC3 inh: 3; DAGLB inhibitor: -2
